These results are taken from PubChem BioAssay (NCI).

This is part of a sample that, as a whole, favours compounds with a hit. Of some 79,000 tested, about 15% had one in any assay. The source made the active and inactive calls. No stated cut-off is given here; in the data, active means growth inhibition above about 70%; inactive means the rest.

A short description of the experiment: NCI Yeast Anticancer Drug Screen. Data for the mlh1 rad18 strain (AID 175). The following applies: S. cerevisiae mlh1 rad18 strain growth inhibition; at 50.0 µM; active compounds read high. In a few lines:
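Cells of a genetically altered yeast strain, deficient in DNA damage repair, were treated with compound. Their growth was then compared with that of vehicle-treated cultures to give inhibition.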
On to `CC1CCN(CCOC(=O)C(c2ccccc2)C2C=CCCC2)C1C` (stereo not given), for which the growth inhibition was 77.5% (active).

As to `CC(CCCN(C)Cc1ccccc1)Nc1ccnc2cc(Cl)ccc12` (stereo not given), the growth inhibition was 98% (active).

For `O=C(/C(Cl)=N/O)c1ccccc1`, the growth inhibition was 50% (inactive).

Take `CN(C)C1C[C@@H](O[Si](C)(C)C(C)(C)C)C=C1S(=O)(=O)c1ccccc1` (stereo not given in full): the growth inhibition was 58% (inactive).

In the case of `Nc1nnc(Cc2ccc(Br)cc2)o1`, the growth inhibition was 58.3% (inactive).

As for `CSc1nc(C)cc(SCc2ccc(Cl)cc2Cl)n1`, the growth inhibition is -25.4% (inactive).

For `CC[N](CC)[Ge]([CH2]C)[CH2]C.CC[N](CC)[Ge]([CH2]C)[CH2]C`, the growth inhibition is 77.7% (active).

On to `Cc1c(-c2ccccc2)ccnc1/C=N/NC(=S)Nc1ccc(N(C)C)cc1`, for which the growth inhibition is 79.6% (active).

Regarding `Cc1cc(C)nc(NS(=O)(=O)c2ccc(Nc3c4ccccc4nc4c(C(=O)NC(CO)(CO)CO)cccc34)cc2)n1`, the growth inhibition is -8.4% (inactive).

Consider `CCCC(CCC)NCCOC(=O)C(CC)c1ccccc1` (stereo not given), for which the growth inhibition is 75% (active).

`OCCc1ccc(-n2cnc3c(Nc4ccc(Cl)cc4)ncnc32)cc1`: the growth inhibition is 47% (inactive).

For the compound `Cc1cccc(N2C(=O)c3ccccc3C2(c2ccccc2)N2CCCCC2)c1` (stereo not given), the growth inhibition was 58.5% (inactive).

For `CCCCN(CCO)CCNc1ccc(C)c2sc3ccccc3c(=O)c12`, the growth inhibition was 95.5% (active).

As to `Cc1ccc(C)c(C(=O)CCN)c1`, the growth inhibition was 3.55% (inactive).

Regarding `O=C1C(C(O)(C(F)(F)Cl)C(F)(F)Cl)CCCC1C(O)(C(F)(F)Cl)C(F)(F)Cl` (stereo not given), the growth inhibition is 99.6% (active).

Turning to `CC(C)c1cc2c(cc1O)C(O)C1(O)CCCC(C)(C)[C@H]1CC2` (stereo not given in full), the growth inhibition is 91.8% (active).

Regarding `CN(C)[C@@H]1C(=O)C(C(=O)NCNc2nc3n[nH]nc3c(=O)[nH]2)=C(O)[C@@]2(O)C(=O)C3=C(O)c4c(O)cccc4[C@@](C)(O)[C@H]3C[C@@H]12`, the growth inhibition is -4.9% (inactive).

Take `CCOC(=O)c1csc(=S)[nH]1`: the growth inhibition is 35.9% (inactive).

Turning to `CC(=O)[O-].O=C(N/N=C/c1ccccc1[O-])c1ccccc1.[Zn+2]`, the growth inhibition was 32% (inactive).

Regarding `Clc1ccc(C(CCOc2ccccc2Br)Cn2ccnc2)c(Cl)c1` (stereo not given), the growth inhibition was 95.3% (active).

As to `CCCC(C)C/C(C)=C\C(C)(C)C1CC(=O)N(CC)C1=O` (stereo not given), the growth inhibition was 60.9% (inactive).

As for `CSC(SC)=C1C(=O)NC(Cc2ccccc2)C1=O` (stereo not given), the growth inhibition was 83% (active).

For `CCCCCCSc1nc2ccc(N=Cc3ccccc3O)cc2s1`, the growth inhibition was 80.1% (active).

For the compound `Cc1cc(C(=O)O)c(C)c2c1sc1ccccc12`, the growth inhibition is 81.2% (active).

As for `O=C(Nc1ccc(Cl)cc1)Nc1nnc2nc(C(C(=O)/C=C/c3ccccc3)c3nc4nnc(NC(=O)Nc5ccc(Cl)cc5)n4[nH]c3=O)c(=O)[nH]n12`, the growth inhibition was 63.2% (inactive).

For the compound `O=c1c(SSc2coc3ccccc3c2=O)coc2ccccc12`, the growth inhibition was 93.5% (active).

`C[n+]1c(/C=C/c2ccc(N3CCCC3)cc2)sc2ccccc21`: the growth inhibition was 98.8% (active).

For `CCC(C(c1ccc(Cl)cc1)c1ccc(Cl)c(Cl)c1)[N+](=O)[O-]` (stereo not given), the growth inhibition was 5.3% (inactive).

Consider `O=C1OC(C2OC(=O)C(=O)C2C(=O)c2ccc([N+](=O)[O-])cc2)C(C(=O)c2ccc([N+](=O)[O-])cc2)C1=O` (stereo not given), for which the growth inhibition was 96.5% (active).

Take `O=[N+]([O-])c1ccc(O)c(C2CCCCC2)c1`: the growth inhibition is 99% (active).

With `O=C1c2ccccc2C(=O)N1/N=C\c1ccccc1[N+](=O)[O-]`, the growth inhibition was 0.5% (inactive).

Consider `CC(C)(C)C(=O)CC(=O)C(F)(F)C(F)(F)C(F)(F)F.CC(C)(C)C(=O)CC(=O)C(F)(F)C(F)(F)C(F)(F)F.CC(C)(C)C(=O)CC(=O)C(F)(F)C(F)(F)C(F)(F)F.[Gd]`, for which the growth inhibition is 88.8% (active).

For the compound `Oc1ccc(N=Nc2ccccc2)cc1`, the growth inhibition is 99.2% (active).

As to `Cc1cc(NC(=S)SCc2ccc(F)cc2)ccc1Br`, the growth inhibition is 91.4% (active).

Consider `OC(CN1CCc2ccccc2C1)c1ccc2ccccc2c1` (stereo not given), for which the growth inhibition was 45.3% (inactive).

Consider `O=C1C=C/C(=C(/c2ccc(O)c(O)c2)c2ccccc2S(=O)(=O)O)C=C1O`, for which the growth inhibition is 1.75% (inactive).

`Cc1cc(N)c2cc(NC(=O)Nc3ccc4nc(C)cc(N)c4c3)ccc2n1`: the growth inhibition is 98.5% (active).

As to `CC(=O)N/N=C1/CC[C@@]2(C)C(=CC[C@H]3C4CCC(C(C)CCCC(C)C)[C@@]4(C)CCC32)C1(C)C` (stereo not given in full), the growth inhibition is 1.3% (inactive).

With `Cc1ncn(-c2ccccc2O)c1C`, the growth inhibition was -28.3% (inactive).

Regarding `Oc1ccc(-c2nnc(-c3ccccc3)nn2)cc1`, the growth inhibition was -9.85% (inactive).
